In all, about 16,000 compounds went through this assay and about 2,600 (16%) were called active. Roughly 20% stayed inconclusive and do not appear here. Calls follow the shape of the dose curve; as a rule, active = well fitted curve in the direction sought with a large enough effect; inconclusive = small, poorly fitted or top-dose-only effect, or effect the other way; inactive = no such curve, though single readings can be large or run the other way. A selection follows.
These molecules were tested against Cytochrome P450 2D6 (Homo sapiens) (UniProt P10635) (assay: Cytochrome panel assay with activity outcomes). Settings: recombinant CYP, pro-luciferin dealkylation, luminescence, p450-cyp2d6; series mostly up to 57.1 µM; activity, negative = inhibition: at the top concentration.
% is scaled to controls: 0 for no effect and ±100 for the full control effect.

Cytochrome P450 2D6 (Homo sapiens), sequence (P10635 whole entry, looked up): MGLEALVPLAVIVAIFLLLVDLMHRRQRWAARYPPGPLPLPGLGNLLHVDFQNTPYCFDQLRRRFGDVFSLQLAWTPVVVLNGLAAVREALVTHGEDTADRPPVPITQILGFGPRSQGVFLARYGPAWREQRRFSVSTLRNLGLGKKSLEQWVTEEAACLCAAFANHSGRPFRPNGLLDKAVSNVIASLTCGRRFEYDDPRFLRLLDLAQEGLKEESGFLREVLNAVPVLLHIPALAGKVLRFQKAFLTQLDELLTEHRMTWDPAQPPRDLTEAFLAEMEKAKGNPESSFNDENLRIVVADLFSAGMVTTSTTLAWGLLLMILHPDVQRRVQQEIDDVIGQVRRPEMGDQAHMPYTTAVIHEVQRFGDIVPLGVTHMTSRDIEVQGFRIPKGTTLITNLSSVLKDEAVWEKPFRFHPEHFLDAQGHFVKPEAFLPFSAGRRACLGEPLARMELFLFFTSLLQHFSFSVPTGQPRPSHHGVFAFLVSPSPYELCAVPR

activity, negative = inhibition, inactive:
CC(C)(CO[C@H]1C[C@H]2CC[C@@]1(C)C2(C)C)[N+](=O)[O-] 11.9% [at 11.4 µM], CN1CCN(c2ncc3nc(-c4cccc(C#N)c4)c(=O)n(CCC#N)c3n2)CC1 2.23%, CN(C)CCCNc1c(C(=O)O)cnc2c1cnn2C 6.96%, CC(C)Cn1c(-c2nn(C)cc2Cl)n[nH]c1=S -6.99%, COc1ccc(OC)c(NC(=O)Cn2cccc2)c1 -4.42%, COc1ccc(C(NC(=O)c2ccc(-c3ccccc3)cc2)c2ccccc2)cc1 (configuration not stated) 26.6%, CCc1ccc(OCC(=O)OC2CCS(=O)(=O)C2)cc1 (configuration not stated) 12.6%, COc1ccc(NS(=O)(=O)c2cc(-c3nnnn3C)ccc2OC)cc1 -18.8%, COc1ccc(-c2cc(C(=O)Nc3cnn(Cc4ccccc4C)c3)no2)cc1OC 0.139%, Cn1c(=O)c(CCc2ccccc2)nc2cnc(Nc3ccccc3)nc21 -1.73%, CCC(=O)OCN1C(=O)C=CC1=O 6.64% [at 11.4 µM], O=C(O)c1nnsc1-c1csnn1 -6.92% [at 11.4 µM], CC(C)(C[C@@]1(C)NC(=O)NC1=O)OCc1ccccc1 1.81% [at 11.4 µM], CC(C)C12CN3CC(C(C)C)(CN(C1)C3c1ccco1)C2=O (configuration not stated) -6.44%, C/C=C\C[C@H](C)[C@H](O)[C@H]1C(=O)N[C@@H](CC)C(=O)N(C)CC(=O)N(C)[C@@H](CC(C)C)C(=O)N[C@@H](C(C)C)C(=O)N(C)[C@@H](CC(C)C)C(=O)N[C@@H](C)C(=O)N[C@@H](C)C(=O)N(C)[C@@H](CC(C)C)C(=O)N(C)[C@@H](CC(C)C)C(=O)N(C)[C@@H](C(C)C)C(=O)N1C -1.21% [at 25.6 µM], CC(C)On1c(SC(C)C)nc2ccccc2c1=O 5.46%, Cc1ccc(NC(=O)c2sc3nc[nH]c(=O)c3c2C)c(C)c1 -18.3%, CO[C@@H](NC(N)=O)C(=O)O 2.43% [at 11.4 µM], Cc1ccc(NC(=S)NC2CCCC2)cc1 -23.7%, O=[N+]([O-])c1ccc(CSc2ncnc3c2ncn3[C@@H]2O[C@@H](CO)[C@@H](O)[C@H]2O)cc1 2.45%, COc1ccc(N=C2S/C(=C\c3ccc(C)s3)C(=O)N2CC(C)C)cc1 1.59%, COc1cc(C2SCCCCCCCCCCSC(c3ccc(O)c(OC)c3)SCCCCCCCCCCS2)ccc1O (configuration not stated) 6.94% [at 11.4 µM], Cc1cc(C)c(C)c(S(=O)(=O)ON2C(=O)c3ccccc3C2=O)c1C -29.2%, COC(=O)c1c(-n2c(C)cc(C=O)c2C)sc2c1CCCC2 -0.395%, COc1ccc(C(=O)NC(CO)c2nnc(SCc3ccc(Cl)c(Cl)c3)n2C)cc1 (configuration not stated) -29.4%, CCOC(=O)/C(=C/Nc1ccccc1)[N+](=O)[O-] -8.55%, O=c1c(-c2ccccc2)nc2cncnc2n1C1CC1 -0.578%, Cc1n[nH]c(=O)nc1NCc1ccccc1Cl -22.5%, COc1cccc(Cn2c(=O)cnc3cnc(N(C)C)nc32)c1 -9.22%, CCN(CC)c1ccc(NC(=O)c2cccnc2)c(C)c1 -9.57%, Cc1ccc(C(=O)Cn2nnc3c(sc4nc5c(c(-c6ccccc6)c43)CCC5)c2=O)cc1 -1.52%, CC(C)C(=O)C(C)(C)CCc1ccccn1 8.85% [at 11.4 µM], Cc1cc(SCC(=O)c2ccccc2)nc(SCC(=O)c2ccccc2)n1 7.93%, O=C(O)c1ccccc1C(=O)Nc1cc2c(cc1Br)-c1ccccc1C2=O 16.7% [at 11.4 µM], S=c1[nH]nc(-c2ccncc2)n1CC1CCCO1 (configuration not stated) 5.32%, C[C@]1(c2ccccc2)OC(C(=O)O)=CC1=O 5.34%, CCCCN1C(=O)C(NC(=O)c2cccnc2)(C(F)(F)F)C2=C1CC(C)(C)CC2=O (configuration not stated) 23.5%, COc1cc(C(=O)Nc2ccc(-c3nnc(-c4ccco4)o3)cc2)cc(OC)c1OC 12.8%, CC1(C)CC2(CC(c3cccs3)c3cc(Cl)c(O)cc3O2)NC(=S)N1 (configuration not stated) -28.9%, Cc1cccc(NC(=S)NC(=O)c2cccs2)n1 -19.6%, C/C(=N\O)c1ccc2[nH]ccc2c1 -1.06%, Cc1ccc(-n2c(SCc3ccc([N+](=O)[O-])cc3)nc3ccccc3c2=O)cc1 11.1%, CC1CCC(NC(=O)CC(C)(C)Cc2nc3ccccc3c(=O)[nH]2)CC1 (configuration not stated) -11.4%, CCNc1ncc2nc(C)c(=O)n(C3CC3)c2n1 -2.63%, COc1ccc2nc(N3C(=O)CC(Cc4ccc(Cl)cc4)C3=O)sc2c1 (configuration not stated) -13.6%, O=C(NCCc1ccccc1)C(=O)NN=C1CCCC1 -4.67%, N#CCCSC(=S)[C@H]1CCCC1=N -9.64% [at 11.4 µM], COCCn1c(=O)c(-c2ccc(Cl)cc2)nc2cnc(Nc3ccccc3)nc21 -2.28%

AC50, active:
CC(=O)Nc1nonc1NC(=O)c1ccc(C(C)(C)C)cc1 10 µM, C[C@@H](C(=O)Nc1ccc2ccccc2c1)[C@@H]1C[C@@]1(C)[C@@H](N)c1ccccc1 12.6 µM, COc1ccc(CCNC(=O)CCCCCN2C(=O)c3ccccc3C2=O)cc1 5.01 µM, O=c1ccc(NS(=O)(=O)c2ccccc2)cn1Cc1ccc(Cl)c(Cl)c1 14.1 µM, O=[N+]([O-])c1cc(F)c(N2CCOCC2)cc1N1CCCCC1 10 µM, CSc1nsc(SC)c1C(=O)Nc1ccc(C)cc1 10 µM, CC(C)Oc1ccc(CNC(=O)CC(c2ccccc2)c2cc(Cl)ccc2O)cc1 (configuration not stated) 14.1 µM, Cc1cc(C)c(S(=O)(=O)NNC(=O)C2CCN(Cc3ccccc3)CC2)c(C)c1 15.8 µM, CN(C)Cc1ccccc1-c1cc(N(C)Cc2ccco2)ncn1 7.94 µM, O=C(CN(Cc1ccco1)C(=O)c1ccccc1)Nc1ccc(Cl)c(Cl)c1 25.1 µM, NC(N)=N/N=C(/c1ccccc1)c1ccc(O)cc1O 1.26 µM, COc1ccc(-n2ccnc2SCC(=O)Nc2ccccc2)cc1 17.8 µM, COc1ccc(NC(=O)c2ccc(-c3ccc(-c4noc(C)n4)cc3C)cc2)cc1OCCN(C)C 12.6 µM, Cc1ccc(C(=O)C2CCNCC2)cc1 1.41 µM
